Rows were chosen to be rich in hits. Some 11% of all compounds tested hit in one or more screens of this group.
Autophagy mod – autophagy modulation, high-content screen; MEF GFP-LC3 puncta imaging; test concentration mostly 10 µM; calls only at 10 µM (by protocol); hit rate 0.98% among 190,000;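 active = percentage of spot-positive cells more than 3 SD above its plate mean, without a fluorescence outlier flag or 80% toxicity; inconclusive = no clear call, values can overlap the other calls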;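 also: spot-positive cell cutoff set from DMSO-treated cells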
INS promoter inh – TRM-6 insulin promoter activity inhibition | TRM-6 cells (human fetal islet line), insulin promoter-eGFP reporter, imaging; reporter expression induced with tamoxifen | inhibition, % at 2 µM | hit rate 0.9% among 130,000;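 active = inhibition above the mean plus 3 SD, with well images judged a real hit on visual review, cut at about 60% in these data, passing the limit was not always enough; inconclusive = inhibition over the cutoff but images rejected on review; inactive = inhibition not above the cutoff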
WT yeast gro inh – growth inhibition of WT yeast, mitochondrial fusion screen | mitochondrial fusion phenotypic screen, WT strain | inhibition, % at 10 µM | hit rate 2.1% among 190,000; in the data active = inhibition above about 58%; tested in S. cerevisiae
Ins promoter up – MIN6 insulin promoter up-regulation; MIN6 insulin promoter-GFP reporter, high-content imaging; hits give high values; z-score at 5 µM; hit rate 0.3% among 190,000;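 active = z-score above 3 at 5 µM with at least 500 cells counted in the well; inconclusive = wells under 500 cells, flagged as cytotoxic or low count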
L major viab – inhibitors of Leishmania major promastigote growth. AID 1063. Leishmania major promastigotes, resazurin fluorescence viability. hit rate 9% among 200,000. inhibition, % at 10 µM; in the data active = inhibition above about 50%;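 also: promastigotes grown with compound for 44 hours at 28 °C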
Starred values were filed as active, the others as inactive; i = inactive; ? = inconclusive; / = no result given; + = active, no number.

SMILES	Autophagy mod	INS promoter inh	WT yeast gro inh	Ins promoter up	L major viab
COc1ccccc1Cn1c(=O)c2ccccc2n2c(Sc3ncnc4sccc34)nnc12	i	79*	34	0.02	89*
CCc1cccc(N=c2c([N+](=O)[O-])nn(-c3ccc4c(c3)OCCO4)n2O)c1	i	-33	38	-0.17	91*
COc1ccc(C2C(C(C)=O)=C(O)C(=O)N2c2nccs2)c(OC)c1 (stereo unspecified)	i	/	-15	0.45	-2
O=C1N(Cc2cccnc2)C[C@@H]2C[C@@H](c3ccc4nsnc4c3)N3CCC[C@@]123	i	/	4	-0.29	-2
Cc1ccc(-c2cc(C(F)F)n3ncc(C(=O)N4CCc5ccccc54)c3n2)cc1	+	-58	16	-1.2	18
Cc1cc(CN2CCN(CCC#N)CC2)c(O)c(C2(C)CCCCC2)c1	i	42	84*	-1.1	22
CC(C)CCN1CCN(Cc2ccc(N3CCNC3=O)cc2)CC1CCO (stereo unspecified)	i	/	9	0.57	-5
CCS(=O)(=O)NCC(c1cccnc1)N1CCN(c2ccccc2F)CC1 (stereo unspecified)	i	-21	16	-0.33	78*
COc1cc(N2CCCC2)c(OC)cc1/C=C1/NC(=S)NC1=O	+	-154	7	/	96*
COC(=O)c1cc2c(C)c(C)c3ccccn3c-2c1C(=O)OC	i	-46	4	/	5
CC(=O)Nc1ccc(C(=O)Nc2nc(-c3ccccn3)cs2)cc1	i	/	7	-0.99	64*
c1ccc(-c2noc(-c3cccnc3)n2)nc1	i	89*	11	0.58	1
CN(C)CCCOc1ccc(C(C)(C)c2ccccc2)cc1	i	-43	37	/	100*
Cc1nc2ccc(NC(=O)COc3ccccc3)cc2s1	i	5	74*	1.9	-5
Cc1cc(C)n(CC(=O)N/N=C/c2ccc([N+](=O)[O-])s2)n1	i	33	23	-0.15	99*
O=C(Nc1ccc2oc(-c3ccccc3F)nc2c1)c1ncn[nH]1	i	21	-29	-0.36	100*
NC(=O)c1ccc(Oc2ccc(C(N)=O)cc2)cc1	/	/	/	-0.23	/
O=C(CCNC(=O)c1ccccc1Cl)Nc1cccc(C(F)(F)F)c1	i	-30	11	-0.45	65*
S=C(c1ccc2c(c1)OCO2)N1CCCCCC1	i	-64	-6	0.36	-6
Cc1[nH]c2ccccc2c1C(=O)COC(=O)c1cccc(S(=O)(=O)N2CCCCC2)c1	i	36	24	-0.32	32
O=C(NCc1ccc(OC(F)(F)F)cc1)C1CC(c2cccc(F)c2)=NO1 (stereo unspecified)	/	/	/	0.47	/
CCS(=O)(=O)n1nc(-c2ccco2)nc1SC	i	10	-10	0.4	-5
N#C/C(=C/c1cccs1)c1nc2ccccc2[nH]1	i	75*	2	-0.2	85*
CC(C)CCNC(=O)COc1ccc(N(C)S(=O)(=O)c2ccc(F)cc2)cc1	i	/	-9	0.28	15
CCCCOC(=O)CCCN1C(=O)/C(=C2\SC(=S)N(CCCC(=O)OCCCC)C2=O)SC1=S	/	/	/	-0.5	/
SMILES	Autophagy mod	INS promoter inh	WT yeast gro inh	Ins promoter up	L major viab
Cc1ccsc1C1NC(=O)c2c(sc3c2CCN(C)C3)N1 (stereo unspecified)	i	/	11	-0.11	88*
COc1cccc(C2CC(c3cccs3)=NN2C(=O)CSC2=NN3CCCC(=O)N=C3S2)c1OC (stereo unspecified)	i	/	-6	-0.38	3
COc1ccc(Nc2nc(-c3cccs3)nc3ccccc23)c(OC)c1	i	27	21	-0.57	41
Cc1ccc(S(=O)(=O)N(CCC(=O)Nc2ccc(OC(F)(F)F)cc2)c2ccccc2)cc1	i	19	41	0.01	95*
CCCCCc1ccc(C(=O)CCCC)c(=S)[nH]1	i	-70	66*	-0.66	14
COc1ccccc1N(C)S(=O)(=O)c1ccc(Cl)c(C(=O)NC2=NCCS2)c1	i	-80	8	-0.08	57*
CCCc1nc2oc3c(NCCN(C)C)ncnc3c2c2c1CCCC2	i	/	-1	-2.2	101*
COc1ccc(-c2noc(-c3ccccc3C(=O)Nc3cccnc3)n2)cc1	i	50	-13	-0.57	22
CCN(CC(O)Cn1c2ccccc2c2ccccc21)S(=O)(=O)c1ccc(F)cc1 (stereo unspecified)	i	-17	65*	0.05	13
Nc1c(S(=O)(=O)c2ccccc2)c2nc3ccccc3nc2n1CCN1CCOCC1	i	14	12	0.32	6
Cc1c(C(=O)NCc2ccccn2)sc2nc(-c3ccc(F)cc3)cn12	i	-108	13	-0.64	28
O=C(/C=C/c1ccccc1Cl)N(Cc1ccc(Cl)cc1)C1CCS(=O)(=O)C1 (stereo unspecified)	i	-7	53	0.26	79*
Cc1cc(-c2nnc(CCC(=O)N3CCN(Cc4cccc(F)c4)CC3)o2)c(C)o1	i	/	-2	/	-4
Nc1c2c(nc3ccc(Br)cc13)N(Cc1ccccc1)CC2	i	69*	24	/	94*
COc1ccc2c(c1)C(C)=CC(C)(C)N2S(=O)(=O)c1ccc(C)cc1	i	-200	45	-2.5	98*
CCOC(=O)C1=C(C)N=C2c3ccccc3C(=O)C2C1c1ccccc1 (stereo unspecified)	i	33	0	-0.78	-3
CCCC(=O)Nc1cc(OC)c(C(=O)OC)cc1Cl	i	/	3	1.2	-3
C=CCc1cc(Cl)ccc1OCCOCCNCCOC	i	-19	-2	-0.36	99*
Cc1cccc(NC(=O)c2ccc(COc3ccc(Cl)cc3Cl)o2)n1	i	20	60*	0.44	5
Cc1ccc(-c2nnc(SCc3ccccc3F)o2)cc1	i	45	60*	/	-10
CCOC(=O)C1CCCN(C(=O)COC(=O)c2ccc(C#N)cc2)C1 (stereo unspecified)	i	-19	-17	-0.21	-10
O=[N+]([O-])c1ccc(CSc2nnc(Cc3ccccc3)n2-c2ccc(F)cc2)cc1	+	/	38	-0.24	21
Fc1ccc(-c2csc3ncnc(N4CCc5ccccc5C4)c23)cc1	i	27	66*	0.79	67*
O=C(Nc1cccc(Cl)c1)Nc1nnc(-c2ccncc2)s1	i	-52	8	?	65*
CC(NC(=O)CSc1ncccc1C(=O)O)C1CC2CCC1C2 (stereo unspecified)	/	/	/	-0.3	/
CSCCC(NC(=O)c1cc(C(C)(C)C)oc1C)C(=O)O (stereo unspecified)	i	-21	-5	0.75	-3
CC12CNCC(C)(CN(C(c3ccccc3)c3ccccc3)C1)C2	i	-19	-10	-0.5	100*
S=C1SCN(Cc2cccnc2)CN1Cc1ccccc1	i	25	-12	0.81	72*
CC1=C(C(=O)Nc2ccc(Br)cc2)C(c2ccco2)NC(=O)N1 (stereo unspecified)	i	68*	13	0.77	-1
